Assay results as given in PubChem BioAssay AID777 (Sanford-Burnham Center for Chemical Genomics, 2007).
Screen size: about 96,000 compounds; about 19,000 (20%) were called active. These entries were drawn from the full list. Unmarked numbers belong to inactive results.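 Rule for the calls: active = blocking of liver enzyme CYP2C9 beyond about 50% at 5 µM (limit read from the data); inactive = the rest.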

molecular target: Cytochrome P450 2C9 (Homo sapiens) (UniProt P11712); experiment: blockers of cytochrome P450 2C9 activity – biochemical, luminescence, ADME assay, primary screen (AID 777); conditions: CYP2C9 Supersomes, luciferin-H conversion, at 5 µM, active compounds read high
Sequence (P11712 whole entry, looked up): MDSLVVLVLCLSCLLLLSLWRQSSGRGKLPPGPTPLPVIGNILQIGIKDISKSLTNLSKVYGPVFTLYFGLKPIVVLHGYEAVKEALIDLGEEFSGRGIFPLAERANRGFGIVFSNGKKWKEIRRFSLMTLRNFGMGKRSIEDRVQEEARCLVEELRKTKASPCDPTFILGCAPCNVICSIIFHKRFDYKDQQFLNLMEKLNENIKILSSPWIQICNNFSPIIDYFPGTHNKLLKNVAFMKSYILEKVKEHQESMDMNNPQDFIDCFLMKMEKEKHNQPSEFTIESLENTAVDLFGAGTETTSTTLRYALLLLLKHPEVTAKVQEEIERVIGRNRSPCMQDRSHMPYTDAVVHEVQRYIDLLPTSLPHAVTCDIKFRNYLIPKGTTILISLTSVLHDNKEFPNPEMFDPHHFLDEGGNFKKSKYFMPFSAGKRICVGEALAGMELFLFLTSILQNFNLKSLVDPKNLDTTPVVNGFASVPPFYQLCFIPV

Compound	inhibition
O=C(O)/C=C/C(=O)Nc1ccc(F)cc1F	3.9%
CCOc1ccc(-c2nnn(CC(=O)N3CCN(c4ccc(F)cc4)CC3)n2)cc1OCC	-6.1%
CC(C)NC(=O)CSc1nnc(COc2ccccc2Cl)o1	-39.2%
CC(C)C(C)NC(=O)COc1ncnc2ccccc12 (stereo not drawn)	14.1%
Cc1cc(C)c2nc(NC(=O)C3CCCO3)sc2c1 (stereo not drawn)	28.3%
Fc1cnc(N2CCOCC2)nc1NCc1ccccc1	-1.5%
O=C(NCc1ccccn1)Nc1ccc(F)cc1	2.9%
COc1ccc(C2C(C#N)=C(N)Oc3n[nH]c(C)c32)cc1CN1CCN(c2ccc(F)cc2)CC1 (stereo not drawn)	28%
COc1cccc(N2CCN(C(=O)Nc3ccc4c(c3)NC(=O)CO4)CC2)c1	13%
Cc1cccc(OCc2nnc(SCC(=O)N3CCN(C(=O)c4ccco4)CC3)n2C)c1C	5.9%
CCNC(=S)NNC(=O)Cc1ccccc1	1.3%
Cc1ccc(NC(=O)c2cc(-c3ccc(C)o3)nc3ccccc23)nc1	3.2%
O=C(NN1C(=O)C2C3C=CC(C4CC34)C2C1=O)c1ccc(Cl)cc1 (stereo not drawn)	9.6%
Cc1ccccc1CN1CCN(CC(=O)NCc2ccccn2)C1=O	-9.3%
CC(c1ccco1)N(C(=O)c1ccc(S(=O)(=O)N2CCCCC2)cc1)c1ccccn1 (stereo not drawn)	56.9% (active)
CN=C1S/C(=C\c2ccc(Sc3ccc(Cl)cc3)o2)C(=O)N1C	29.4%
FC(F)Oc1ccccc1C1CC(c2ccc(Br)s2)Nc2ncnn21 (stereo not drawn)	91.4% (active)
CCNC(=O)CCc1nc(-c2ccc(C(C)(C)C)cc2)no1	-11.4%
Cc1cc(C)nc(N2C(=O)CC(Cc3ccccc3)C2=O)n1 (stereo not drawn)	-14%
COc1ccc(Cn2c(=O)sc3ccccc32)cc1OC	29.2%
c1ccc(-c2cc(-c3nnc4sc(-c5ccccn5)nn34)[nH]n2)cc1	-2.3%
Cc1nn(C)c(Oc2ccc(Cl)cc2)c1C=O	0%
Nc1c(C(=O)NCc2ccccc2)nnn1Cc1cccc(Cl)c1	19.3%
O=C(CC(O)(C(F)(F)F)C(F)(F)F)Nc1ccc(Cl)c(Cl)c1	65% (active)
Cc1ccsc1C(=O)OCC(=O)c1cc2ccccc2o1	-30.4%

Compound	inhibition
O=C(Nc1cccc2cccnc12)c1cccc(N2C(=O)CCC2=O)c1	-71.6%
CCOC(=O)c1c(C(C#N)C#N)cc(C)nc1C	41.1%
CCOC(=O)CSc1nnc(-c2cccc(Br)c2)o1	-12.3%
COc1cc(OC)cc(C(=O)NCCSCc2ccco2)c1	-1.5%
Cc1ccc(NC(=O)CCNS(=O)(=O)c2ccc3c(c2)oc(=O)n3C)cc1C	-21.7%
C=CCn1c(SCC(=O)c2ccc(Br)cc2)nnc1C(C)NC(=O)Cc1ccc(OC)cc1 (stereo not drawn)	30.7%
COc1ccc2nc(N3CCCC(O)C3)c(C#N)cc2c1 (stereo not drawn)	63.9% (active)
Cc1cc(NCc2ccco2)n2c(nc3ccccc32)c1C#N	20.4%
CCn1c(SCC(=O)Nc2ccc(OC)c(OC)c2)nnc1-c1c[nH]c2ccccc12	93.3% (active)
Cc1nc2c(-c3ccc(F)cc3)c(C)nn2c(C)c1CCC(=O)N1CCN(c2ccccn2)CC1	13.1%
O=C(CSc1nnnn1-c1ccc2c(c1)CCC2)Nc1ccc2c(c1)OCCO2	0.6%
CC(C)C(NC(=O)c1cccc(S(=O)(=O)N2CCOCC2)c1)C(=O)NCCc1ccccn1 (stereo not drawn)	-17.7%
Cc1nn2c3ccccc3nc2n(C)c1=O	-5.7%
O=C(N/N=C/c1ccc(O)cc1)/C(=C/c1ccc([N+](=O)[O-])cc1)NC(=O)c1ccccc1	-2.6%
COc1ccc(-c2nc(-c3ccccc3)no2)c(OC)c1	-7%
Cc1ccc(N2C(=O)C(Cc3ccccc3)NC2=S)cc1 (stereo not drawn)	78.4% (active)
O=C(Cn1c(-c2ccc(Cl)cc2)noc1=O)N1CCN(c2ccccc2F)CC1	1.4%
Cc1cc(=O)n(C)c(=O)n1CCCNc1ccccc1	11.2%
Cc1cccn2c(=O)c(/C=C3\SC(=S)N(CC(C)C)C3=O)c(NCCCOC(C)C)nc12	27%
CCOC(=O)Cn1c(-c2cccnc2Cl)nc2ccccc21	10.6%
Cc1ccc(S(=O)(=O)N(CC(=O)NCCSC2CCCCC2)c2ccccc2F)cc1	-9.7%
CCCCC(=O)N1CC2(C)CN(C(=O)CCCC)CC(C)(C1)C2=O	-4%
Cc1ccc(NC(=O)CS(=O)CC(=O)N(c2ccccc2)C(C)C(=O)NC2CCCC2)cc1 (stereo not drawn)	77.9% (active)
Oc1ccc(Cl)cc1/C=N/c1nc2ccccc2[nH]1	-15.4%
O=C(CSc1nnc(-c2ccco2)n1CC1CCCO1)c1ccccc1 (stereo not drawn)	-3.9%

Compound	inhibition
Cc1ccnc(N2CCN(C(=O)CSc3nc4ccccc4nc3N3CCCCC3)CC2)c1	98.5% (active)
O=C(CN1CCN(c2ccc(F)cc2)CC1)Nc1cccc(C(F)(F)F)c1	82.8% (active)
C=CCn1c(CC(=O)Nc2cccc(OC)c2)nnc1SCC(=O)NC1CCCCC1	10%
O=C(/C=C/c1ccco1)Nc1cccc(-c2nc3ccccc3[nH]2)c1	81.3% (active)
O=C(NCCCn1ccnc1)Nc1ccc(Cl)cc1Cl	97.7% (active)
CC(NC(=O)CSc1nc2c(cc1C#N)CN(C)CC2)c1ccccc1 (stereo not drawn)	74.5% (active)
COc1ccc(Cl)cc1C(=O)NCc1cn(C)nc1C	1.3%
CCCCc1nc(NCCN)c(C#N)c2c1CSC(C)(C)C2	53.6% (active)
O=C(NC1CCCCC1)c1cc([N+](=O)[O-])ccc1N1CCOCC1	1.4%
CCOC(=O)N1CCC(Nc2c(NCCN3CCN(c4cccc(Cl)c4)CC3)c(=O)c2=O)CC1	0.8%
CCOC(=O)C1=C(CNC2CCCCC2)NC(=O)NC1c1cc(C)ccc1C (stereo not drawn)	84.7% (active)
CCOC(=O)c1c(NC(=O)CCC(=O)NCc2ccco2)sc2c1CCCC2	41.9%
Cc1ccc(O)c(CNc2nc3ccccc3n2C)c1	21.9%
CC1=CC(C)(C)N(C(=O)CSc2nccn2C)c2cc(C)ccc21	61.4% (active)
CN(C)c1ccc(CNC2C3CC4CC(C3)CC2C4)cc1 (stereo not drawn)	4.8%
Cc1nnc(SCC(=O)Nc2ncc3c(n2)CC(C)(C)CC3=O)s1	22.5%
CCC(C)(C)c1ccc(Oc2ccc(NC(=O)COC(=O)C3=COCCO3)cc2)cc1	76.1% (active)
Cc1ccc(C2CC2C(=O)NN)cc1 (stereo not drawn)	15.8%
Cc1ccc(OCCCC(=O)N2CCOCC2)c(C)c1	4%
CCCNS(=O)(=O)c1ccc2c(c1)CCCN2C(C)=O	4.5%
O=C(CSc1nnc(-c2ccccn2)n1-c1ccccc1)Nc1ccc2c(c1)OCO2	2.8%
COC(=O)C(NC(=O)c1ccc(OC)cc1)(Nc1ncc(S(=O)(=O)c2ccc([N+](=O)[O-])cc2)s1)C(F)(F)F (stereo not drawn)	66.3% (active)
C=CCC(NCc1ccco1)c1ccc(OC)cc1 (stereo not drawn)	-14.6%
Cc1ccc(C(=O)COc2cccc(NC(=O)c3ccco3)c2)cc1	32.1%
CCOc1nc(OCC)nc(-n2cc(-c3ccccc3)nn2)n1	15.3%

Compound	inhibition
CCn1ncc(Br)c1C(=O)Nc1cc(C)ccc1F	-6.9%
O=C1N(Cc2ccc3c(c2)OCO3)c2ccccc2C1(O)c1c[nH]c2ccccc12 (stereo not drawn)	79.7% (active)
COC(=O)c1ccc(S(=O)(=O)c2ccc(C(=O)OC)s2)s1	49.3%
O=C(Nc1ccc(Cl)c(Cl)c1)N1CC=C(c2ccccc2)CC1	46.1%
CCN(CC)c1ccc(C(=O)OCC(=O)c2ccco2)cc1	-26.4%
Cc1ccc(C2CC(c3cccc(Br)c3)n3nc(N)nc3N2)cc1 (stereo not drawn)	5.1%
Cc1ccc2[nH]c3c(c2c1)CN(C(=O)CN1CCN(c2ccccc2)CC1)CC3	30.7%
CC(Oc1ccc(Cl)cc1)c1ccnn1S(C)(=O)=O (stereo not drawn)	24.4%
CN1CCN(S(=O)(=O)c2ccc(N3CCN(S(=O)(=O)c4cccs4)CC3)nc2)CC1	49.3%
Nc1ccc(Nc2ccccc2)cc1	12.1%
CCOc1cc(/C=C2/N=C(c3ccc(C(C)(C)C)cc3)OC2=O)cc(Cl)c1OS(C)(=O)=O	30.3%
CCN1C(=O)/C(=C\N2CCN(c3cccc(Cl)c3)CC2)SC1=S	4.9%
CCNC(=S)Nc1cccc(Cl)c1C	16%
Cc1ccsc1C(C(=O)NC1CCCCC1)N(C(=O)Cc1cccs1)C1CC1 (stereo not drawn)	18.5%
COc1ccc(-c2cc(C(=O)NCc3ccco3)no2)cc1OC	-47%
CC(c1ccccn1)N(CCN(C)C)C(=S)Nc1ccccc1F (stereo not drawn)	-1.3%
CCn1c(NCCc2ccc(OC)c(OC)c2)nc2c1c(=O)n(C)c(=O)n2C	12.4%
O=C(Oc1cccnc1)c1cc2ccccc2oc1=O	30.1%
CCOC(=O)c1c(C)[nH]c(C(=O)NCc2ccccc2OC)c1C	78.3% (active)
Cc1ccc(C(=O)c2c(NC(=O)c3ccccc3)sc(C)c2C)cc1	43%
Nn1cnnc1N/N=C/c1cc([N+](=O)[O-])c(Cl)cc1Cl	16.5%
CC(C)NC(=O)C(=O)N/N=C/c1ccco1	-20.6%
NC(=O)CCCC1=NS(=O)(=O)c2ccccc2N1	4.2%
